# Data from PubChem BioAssay AID1159580 (chemical genetic matrix, 2015).
# Several values for one entry are separate records, joined by “and”; a condition that tells them apart may be missing. Equal values may be shown once. The campaign covered roughly 5,500 compounds. About 2,000 (36%) were called active. Roughly 18% stayed inconclusive and do not appear here. This is one part of the list. A number with no mark means an inactive call. No stated cut-off is given here; in the data, active means normalized growth mostly below about 0.91 (no sharp cut-off); inconclusive means no clear call, values can overlap the other calls; inactive means mostly above about 0.92.
# Experiment: chemical genetic growth profiling, strain panel (AID 1159580);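 further: tested at 20 µM; growth read once vehicle control cultures reached saturation at 30 °C; 1 = growth at the plate median or of vehicle wells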
# Conditions: growth OD
# [1] = S. cerevisiae deletion strains, locus YAL013W, strain DEP1, stronger effect = lower value
# [2] = S. cerevisiae deletion strains, locus YBR229C, strain ROT2, stronger effect = lower value
# [3] = S. cerevisiae deletion strains, locus YDL101C, strain DUN1, stronger effect = lower value
# [4] = S. cerevisiae deletion strains, locus YDL134C, strain PPH21, stronger effect = lower value
# [5] = S. cerevisiae deletion strains, locus YDR150W, strain NUM1, stronger effect = lower value
# [6] = S. cerevisiae deletion strains, locus YEL061C, strain CIN8, stronger effect = lower value
# [7] = S. cerevisiae deletion strains, locus YGR078C, strain PAC10, stronger effect = lower value
# [8] = S. cerevisiae deletion strains, locus YGR229C, strain SMI1, stronger effect = lower value
# [9] = S. cerevisiae deletion strains, locus YHR030C, strain SLT2, stronger effect = lower value
# [10] = S. cerevisiae deletion strains, locus YHR087W, strain rtc3, stronger effect = lower value
# [11] = S. cerevisiae deletion strains, locus YJR043C, strain POL32, stronger effect = lower value
# [12] = S. cerevisiae deletion strains, locus YJR075W, strain HOC1, stronger effect = lower value
# [13] = S. cerevisiae deletion strains, locus YKL190W, strain CNB1, stronger effect = lower value
# [14] = S. cerevisiae deletion strains, locus YLR039C, strain RIC1, stronger effect = lower value
# [15] = S. cerevisiae deletion strains, locus YLR058C, strain SHM2 (second series), stronger effect = lower value
# [16] = S. cerevisiae deletion strains, locus YLR085C, strain ARP6, stronger effect = lower value
# [17] = S. cerevisiae deletion strains, locus YLR262C, strain YPT6, stronger effect = lower value
# [18] = S. cerevisiae deletion strains, locus YML094W, strain GIM5, stronger effect = lower value
# [19] = S. cerevisiae deletion strains, locus YMR219W, strain ESC1, stronger effect = lower value
# [20] = S. cerevisiae deletion strains, locus YMR263W, strain SAP30, stronger effect = lower value
# [21] = S. cerevisiae deletion strains, locus YMR307W, strain GAS1, stronger effect = lower value
# [22] = S. cerevisiae deletion strains, locus YNL153C, strain GIM3, stronger effect = lower value
# [23] = S. cerevisiae deletion strains, locus YNL298W, strain CLA4 (second series), stronger effect = lower value
# [24] = S. cerevisiae deletion strains, locus YNL322C, strain KRE1, stronger effect = lower value
# [25] = S. cerevisiae deletion strains, locus YNR030W, strain Alg12, stronger effect = lower value
# [26] = S. cerevisiae deletion strains, locus YPL055C, strain LGE1, stronger effect = lower value
# [27] = S. cerevisiae deletion strains, locus YPL241C, strain CIN2, stronger effect = lower value
# [28] = S. cerevisiae deletion strains, locus YPR135W, strain CTF4, stronger effect = lower value
# [29] = S. cerevisiae deletion strains, locus YOL006C, strain TOP1, stronger effect = lower value
# [30] = S. cerevisiae strains, strain wild type, stronger effect = lower value
smiles,measurement,setting,value
O=C(NNC(=S)Nc1cccc(Cl)c1)c1ccncc1,normalized growth,[1],0.977
same,normalized growth,[2],0.996
same,normalized growth,[3],0.983
same,normalized growth,[4],0.995
same,normalized growth,[5],0.95
same,normalized growth,[6],1
same,normalized growth,[7],0.983
same,normalized growth,[8],0.997
same,normalized growth,[9],1
same,normalized growth,[10],1
same,normalized growth,[11],0.98
same,normalized growth,[12],1.01
same,normalized growth,[13],1.01
same,normalized growth,[14],1.04
same,normalized growth,[15],0.981
same,normalized growth,[16],0.989
same,normalized growth,[17],0.99
same,normalized growth,[18],1.01
same,normalized growth,[19],0.991
same,normalized growth,[20],0.994
same,normalized growth,[21],1.02
same,normalized growth,"S. cerevisiae deletion strains, locus YNL128W, strain TEP1, stronger effect = lower value",0.995
same,normalized growth,[22],0.986
same,normalized growth,[23],0.965
same,normalized growth,[24],0.991
same,normalized growth,[25],0.951
same,normalized growth,[26],0.914
same,normalized growth,[27],0.992
same,normalized growth,[28],0.938
O=C(NNC(=S)Nc1cccc(Cl)c1)C1CC1,normalized growth,[1],0.987
same,normalized growth,[2],0.951
same,normalized growth,[3],0.963
same,normalized growth,[4],0.99
same,normalized growth,[5],0.917
same,normalized growth,[6],0.857 (active)
same,normalized growth,[7],0.956
same,normalized growth,[8],1
same,normalized growth,[9],0.489 (active)
same,normalized growth,[10],0.986
same,normalized growth,"S. cerevisiae deletion strains, locus YJL187C, strain SWE1, stronger effect = lower value",0.967
same,normalized growth,[11],0.942
same,normalized growth,[12],0.986
same,normalized growth,[13],0.913 (active)
same,normalized growth,[14],0.749 (active)
same,normalized growth,[15],0.998
same,normalized growth,[16],0.673 (active)
same,normalized growth,[17],0.949
same,normalized growth,[18],0.796 (active)
same,normalized growth,[19],0.988
same,normalized growth,[20],0.975
same,normalized growth,[21],0.684
same,normalized growth,[22],0.965
same,normalized growth,[23],0.782 (active)
same,normalized growth,[24],1.05
same,normalized growth,[25],0.859 (active)
same,normalized growth,[29],0.384 (active)
same,normalized growth,[26],0.735 (active)
same,normalized growth,[27],0.784 (active)
same,normalized growth,[28],0.69
same,normalized growth,[30],0.953
C[C@@H]1O[C@@H](O[C@H]2[C@H](Oc3cc(O)c4c(=O)cc(-c5ccc(O)cc5)oc4c3)O[C@H](CO)[C@@H](O)[C@@H]2O)[C@H](O)[C@H](O)[C@H]1O,normalized growth,[1],0.994
same,normalized growth,"S. cerevisiae deletion strains, locus YBR021W, strain FUR4, stronger effect = lower value",1
same,normalized growth,[2],1
same,normalized growth,"S. cerevisiae deletion strains, locus YCL029C, strain bik1, stronger effect = lower value",0.977
same,normalized growth,"S. cerevisiae deletion strains, locus YDL035C, strain GPR1, stronger effect = lower value",1
same,normalized growth,"S. cerevisiae deletion strains, locus YDL074C, strain BRE1, stronger effect = lower value",0.933
same,normalized growth,[3],0.998
same,normalized growth,[4],1.07
same,normalized growth,"S. cerevisiae deletion strains, locus YDL185W, strain tfp1, stronger effect = lower value",0.95
same,normalized growth,"S. cerevisiae deletion strains, locus YDL192W, strain arf1, stronger effect = lower value",0.998
same,normalized growth,"S. cerevisiae deletion strains, locus YDR101C, strain arx1, stronger effect = lower value",0.937
same,normalized growth,"S. cerevisiae deletion strains, locus YDR162C, strain NBP2, stronger effect = lower value",1.01
same,normalized growth,"S. cerevisiae deletion strains, locus YDR318W, strain mcm21, stronger effect = lower value",1
same,normalized growth,"S. cerevisiae deletion strains, locus YDR388W, stronger effect = lower value",0.996
same,normalized growth,"S. cerevisiae deletion strains, locus YDR502C, strain sam2, stronger effect = lower value",0.99
same,normalized growth,[6],1
same,normalized growth,"S. cerevisiae deletion strains, locus YER110C, stronger effect = lower value",0.982
same,normalized growth,"S. cerevisiae deletion strains, locus YER155C, strain BEM2, stronger effect = lower value",0.991
same,normalized growth,"S. cerevisiae deletion strains, locus YER167W, strain BCK2, stronger effect = lower value",0.994
same,normalized growth,"S. cerevisiae deletion strains, locus YGL078C, strain dbp3, stronger effect = lower value",0.981
same,normalized growth,"S. cerevisiae deletion strains, locus YGL086W, strain mad1, stronger effect = lower value",0.954
same,normalized growth,"S. cerevisiae deletion strains, locus YGL248W, strain PDE1, stronger effect = lower value",1.02
same,normalized growth,"S. cerevisiae deletion strains, locus YGR135W, strain pre9, stronger effect = lower value",1.02
same,normalized growth,"S. cerevisiae deletion strains, locus YGR252W, strain gcn5, stronger effect = lower value",1.11
same,normalized growth,[9],0.989 and 1.02
same,normalized growth,"S. cerevisiae deletion strains, locus YHR079C, strain IRE1 (second series), stronger effect = lower value",0.976
same,normalized growth,"S. cerevisiae deletion strains, locus YHR079C, strain IRE1, stronger effect = lower value",1.03
same,normalized growth,"S. cerevisiae deletion strains, locus YHR094C, strain hxt1, stronger effect = lower value",0.99
same,normalized growth,"S. cerevisiae deletion strains, locus YHR129C, strain ARP1, stronger effect = lower value",1.02
same,normalized growth,"S. cerevisiae deletion strains, locus YHR200W, strain rpn10, stronger effect = lower value",0.988
same,normalized growth,"S. cerevisiae deletion strains, locus YIL066C, strain RNR3, stronger effect = lower value",0.994
same,normalized growth,"S. cerevisiae deletion strains, locus YIL073C, strain SPO22, stronger effect = lower value",0.981
same,normalized growth,"S. cerevisiae deletion strains, locus YIL125W, strain kgd1, stronger effect = lower value",0.972
same,normalized growth,"S. cerevisiae deletion strains, locus YIR030C, strain dcg1, stronger effect = lower value",0.983
same,normalized growth,"S. cerevisiae deletion strains, locus YJL095W, strain BCK1, stronger effect = lower value",1.03 and 0.992
same,normalized growth,"S. cerevisiae deletion strains, locus YJL134W, strain LCB3, stronger effect = lower value",0.992
same,normalized growth,"S. cerevisiae deletion strains, locus YJL168C, strain set2, stronger effect = lower value",1
same,normalized growth,"S. cerevisiae deletion strains, locus YJL187C, strain SWE1 (second series), stronger effect = lower value",0.995
same,normalized growth,[11],0.993
same,normalized growth,"S. cerevisiae deletion strains, locus YJR066W, strain TOR1, stronger effect = lower value",0.981
same,normalized growth,"S. cerevisiae deletion strains, locus YKL009W, strain mrt4, stronger effect = lower value",0.955
same,normalized growth,"S. cerevisiae deletion strains, locus YKL068W, stronger effect = lower value",0.987
same,normalized growth,"S. cerevisiae deletion strains, locus YKL085W, strain MDH1 (second series), stronger effect = lower value",0.981
same,normalized growth,"S. cerevisiae deletion strains, locus YKL085W, strain MDH1, stronger effect = lower value",0.981
same,normalized growth,"S. cerevisiae deletion strains, locus YKR001C, strain vps1, stronger effect = lower value",0.982
same,normalized growth,[14],0.963
same,normalized growth,"S. cerevisiae deletion strains, locus YLR058C, strain SHM2, stronger effect = lower value",0.998
same,normalized growth,"S. cerevisiae deletion strains, locus YLR102C, strain apc9, stronger effect = lower value",0.987
same,normalized growth,"S. cerevisiae deletion strains, locus YLR113W, strain HOG1, stronger effect = lower value",0.967
same,normalized growth,[17],0.95
same,normalized growth,"S. cerevisiae deletion strains, locus YLR268W, strain sec22, stronger effect = lower value",0.951
same,normalized growth,"S. cerevisiae deletion strains, locus YLR330W, strain CHS5, stronger effect = lower value",0.979
same,normalized growth,"S. cerevisiae deletion strains, locus YLR342W, strain FKS1 (second series), stronger effect = lower value",1.01
same,normalized growth,"S. cerevisiae deletion strains, locus YLR371W, strain rom2, stronger effect = lower value",0.98
same,normalized growth,"S. cerevisiae deletion strains, locus YLR418C, strain cdc73, stronger effect = lower value",1.01
same,normalized growth,"S. cerevisiae deletion strains, locus YML016C, strain PPZ1, stronger effect = lower value",0.995
same,normalized growth,"S. cerevisiae deletion strains, locus YML032C, strain rad52, stronger effect = lower value",1.04
same,normalized growth,"S. cerevisiae deletion strains, locus YML124C, strain tub3, stronger effect = lower value",0.978
same,normalized growth,"S. cerevisiae deletion strains, locus YMR078C, strain ctf18, stronger effect = lower value",0.975
same,normalized growth,"S. cerevisiae deletion strains, locus YMR223W, strain ubp8, stronger effect = lower value",1
same,normalized growth,[20],0.985
same,normalized growth,[21],1.05
same,normalized growth,"S. cerevisiae deletion strains, locus YNL067W, strain RPL9B, stronger effect = lower value",0.999
same,normalized growth,"S. cerevisiae deletion strains, locus YNL183C, strain NPR1, stronger effect = lower value",0.963
same,normalized growth,"S. cerevisiae deletion strains, locus YNL233W, strain BNI4, stronger effect = lower value",0.988
same,normalized growth,"S. cerevisiae deletion strains, locus YNL250W, strain rad50, stronger effect = lower value",0.955
same,normalized growth,"S. cerevisiae deletion strains, locus YNL271C, strain bni1, stronger effect = lower value",0.981
same,normalized growth,"S. cerevisiae deletion strains, locus YNL298W, strain CLA4, stronger effect = lower value",0.991
same,normalized growth,"S. cerevisiae deletion strains, locus YNL307C, strain MCK1, stronger effect = lower value",0.971
same,normalized growth,"S. cerevisiae deletion strains, locus YNR052C, strain pop2, stronger effect = lower value",1.01
same,normalized growth,[29],0.99
same,normalized growth,"S. cerevisiae deletion strains, locus YOL012C, strain htz1",0.768
same,normalized growth,"S. cerevisiae deletion strains, locus YOL147C, strain pex11, stronger effect = lower value",0.992
same,normalized growth,"S. cerevisiae deletion strains, locus YOR061W, strain CKA2, stronger effect = lower value",0.997
same,normalized growth,"S. cerevisiae deletion strains, locus YOR069W, strain VPS5, stronger effect = lower value",0.994
same,normalized growth,"S. cerevisiae deletion strains, locus YOR136W, strain idh2, stronger effect = lower value",0.965
same,normalized growth,"S. cerevisiae deletion strains, locus YOR144C, strain elg1, stronger effect = lower value",0.996
same,normalized growth,"S. cerevisiae deletion strains, locus YOR184W, strain ser1, stronger effect = lower value",0.993
same,normalized growth,"S. cerevisiae deletion strains, locus YOR231W, strain MKK1, stronger effect = lower value",0.989
same,normalized growth,"S. cerevisiae deletion strains, locus YOR316C, strain cot1, stronger effect = lower value",0.981
same,normalized growth,"S. cerevisiae deletion strains, locus YPL256C, strain CLN2, stronger effect = lower value",1
same,normalized growth,"S. cerevisiae deletion strains, locus YPR119W, strain clb2, stronger effect = lower value",0.978
same,normalized growth,"S. cerevisiae deletion strains, locus YPR141C, strain kar3, stronger effect = lower value",0.986
same,normalized growth,"S. cerevisiae deletion strains, locus YPR163C, strain tif3, stronger effect = lower value",0.992
same,normalized growth,"S. cerevisiae deletion strains, locus YPR167C, strain met16, stronger effect = lower value",0.981
same,normalized growth,"S. cerevisiae deletion strains, strain wtn01, stronger effect = lower value",0.948
same,normalized growth,[30],0.998
